The whole screen tested about 360,000 compounds, of which about 3,700 (1%) were called active. The full list was thinned out, with actives kept by preference. A number with no mark means an inactive call. Rule as the data show it: active = activation above about 30%; inactive = the rest.
Each molecule was assayed against D(1A) dopamine receptor (Homo sapiens) (UniProt P21728) (assay: Allosteric Agonists of the Human D1 Dopamine Receptor: qHTS). Details: HEK293 T-REx D1 cells, calcium flux, agonist mode; at 2 µM; stronger effect = higher value.
D(1A) dopamine receptor (Homo sapiens), sequence (P21728 whole entry, looked up): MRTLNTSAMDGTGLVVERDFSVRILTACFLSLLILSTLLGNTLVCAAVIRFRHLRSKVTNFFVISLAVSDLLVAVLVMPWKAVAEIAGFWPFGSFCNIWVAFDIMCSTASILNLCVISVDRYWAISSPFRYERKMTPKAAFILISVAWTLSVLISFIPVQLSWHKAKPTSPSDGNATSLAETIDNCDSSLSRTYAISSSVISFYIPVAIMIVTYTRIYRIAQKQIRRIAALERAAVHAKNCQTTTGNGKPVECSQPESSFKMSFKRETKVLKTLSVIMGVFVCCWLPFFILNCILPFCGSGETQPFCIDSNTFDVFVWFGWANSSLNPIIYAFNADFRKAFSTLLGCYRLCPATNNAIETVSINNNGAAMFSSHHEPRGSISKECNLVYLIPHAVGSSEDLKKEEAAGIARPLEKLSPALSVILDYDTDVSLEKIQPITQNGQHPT
Method in brief: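 Agonism was scored from calcium flux recorded over 180 s (1 read/s) after pintool compound addition, following a 10-cycle baseline. Cells were inducible force-coupled HEK293 TREx D1, plated overnight at 30 C and loaded with no-wash calcium dye.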
Also: 0% is about no effect.

| SMILES | activation |
| --- | --- |
| CCc1ccc(NC(=O)CN2CCC(C(=O)c3ccc(OC)cc3)CC2)cc1 | 2.75% |
| Cc1cc(C)cc(NS(=O)(=O)c2ccc(-c3cc(C)no3)s2)c1 | 1.79% |
| O=C(CC(c1cccs1)N1Cc2ccccc2C1=O)Nc1ccc(F)c(F)c1 (stereo not drawn) | 10.6% |
| COc1ccc(-c2cc(-c3ccc(F)cc3)nc3c2COc2ccccc2-3)cc1 | -0.494% |
| COc1cc(CNCCSc2nnnn2C)ccc1OCc1c(F)cccc1Cl | 5.58% |
| Cc1ccc2c(c1)N(C(=O)CCC(=O)NCc1ccccc1F)CC(C)O2 (stereo not drawn) | 1.03% |
| Cc1cc(C)c(NC(=O)CSc2nc3nccnc3c(=O)n2CCc2c[nH]c3ccccc23)c(C)c1 | 2.34% |
| Cc1c(Cl)cccc1NC(=O)C1CCCN(C(=O)c2cnn(-c3ccccc3)c2-n2cccc2)C1 (stereo not drawn) | 4.43% |
| CC(C)(C)c1ccc(S(=O)(=O)N2CCN(C(=O)c3cc(-c4ccc(Br)cc4)n[nH]3)CC2)cc1 | 2.7% |
| COc1cc(OC)c(-n2cc(-c3ccc(Cl)cc3)[nH]c2=O)cc1Cl | 87.1% (active) |
| CN(C)c1ccc(/C=C2\NC(=S)N(Cc3ccccc3)C2=O)cc1 | 203% (active) |
| Cc1cccc(N2CCN(S(=O)(=O)c3ccc4[nH]c5c(c4c3)CCCCC5)CC2)c1C | 2.57% |
| CCOC(=O)N1CCc2c(sc(NCc3cccc(F)c3)c2C(=O)Nc2ccccc2OCC)C1 | -1.06% |
| O=S(=O)(NC1CCCCC1)c1ccc(F)c2ccccc12 | 102% (active) |
| O=C(/C=C/c1ccc(F)cc1)NC(=S)NNC(=O)c1cccnc1 | 1.33% |
| CSc1ccc(C2C(C(=O)Nc3ccccc3)=C(C)Nc3nc4ccccc4n32)cc1 (stereo not drawn) | -0.673% |
| CC(=O)c1cc(NC(=O)c2ccccc2)c(=O)oc1/C=C/N(C)C | 30.3% (active) |
| O=C(CN1C(=O)/C(=C/c2ccccc2F)Sc2ccccc21)NCc1cccnc1 | 4.38% |
| Cc1cc(Br)ccc1NC(=O)Cn1cnc2sc(C)c(S(=O)(=O)N3CCN(C)CC3)c2c1=O | 2.4% |
| CCCc1cc(=O)n2[nH]c(NCc3ccc(CC)cc3)nc2n1 | 1.79% |

| SMILES | activation |
| --- | --- |
| COc1ccccc1CNC(=O)c1ccc(CS(=O)(=O)c2ccccc2)o1 | 30.2% (active) |
| Cc1cccc(S(=O)(=O)c2cn(Cc3ccccc3)c3cc(N4CCOCC4)c(F)cc3c2=O)c1 | 1.08% |
| Cc1nn(-c2ccc(N3CCCCC3)nn2)c(C)c1CCC(=O)NCc1ccccc1F | -0.954% |
| CC(=N\NC(=O)c1cc(Br)ccc1O)/C(=N/O)C(=O)Nc1ccccc1 | 5.39% |
| CC(O)c1nc2ccccc2n1Cc1ccc([N+](=O)[O-])cc1 (stereo not drawn) | 0.897% |
| Cc1cc(C)c(/C=C2\C(=O)Nc3ccccc32)[nH]1 | 92.6% (active) |
| COc1ccc(C(=O)C2CCCN(C(=O)c3cnsn3)C2)c(C)c1 (stereo not drawn) | 2.63% |
| COc1cc(N2CCCC2)c(OC)cc1/C=C(/C#N)c1cccc(Br)c1 | 34.6% (active) |
| Cc1ccc(-c2nn(-c3ccccc3)cc2/C=C2\SC(=S)N(CCCCCC(=O)O)C2=O)o1 | 44.7% (active) |
| O=C(/C=C(O)/C=C/c1ccc(O)cc1)/C=C/c1ccc(O)cc1 | 432% (active) |
| CCOc1ccccc1CNCc1c(C(=O)O)c(C)n(Cc2ccc(C)cc2)c1C | 3.68% |
| CCOC(=O)C1CCN(c2ncnc3c2c(-c2ccccc2)cn3-c2cccc(C)c2)CC1 | -1.59% |
| Cc1ccc(C(=O)Nc2nc(-c3ccccc3)ns2)cc1 | -0.0471% |
| CN(C)CCCNC(=S)N1CCC(c2nc3ccccc3[nH]2)CC1 | -0.699% |
| Cc1ccccc1CNC(=O)Cn1c(C)c2cnn(-c3ccccc3)c(=O)c2c1C | 3.52% |
| COc1cccc(CNc2nccn(-c3ccc(OC)c(OC)c3)c2=O)c1 | 1.78% |
| COCCNc1ncnc2c1c(-c1ccccc1)cn2-c1ccc(C)c(Cl)c1 | 2.02% |
| NS(=O)(=O)c1ccc(NC(=O)COC(=O)c2c3c(nc4ccccc24)/C(=C\c2ccc4c(c2)OCO4)CCC3)cc1 | 59.4% (active) |
| CCN(C(=O)Cn1cc(S(=O)(=O)N2CCN(c3ccccc3F)CC2)c2ccccc2c1=O)c1ccc(C)c(C)c1 | 11.2% |
| O=c1c2ccccc2[nH]c(=S)n1CCN1CCC(=C(c2ccc(F)cc2)c2ccc(F)cc2)CC1 | 0.942% |

| SMILES | activation |
| --- | --- |
| O=C(C[n+]1cc(Br)cc2ccccc21)c1ccc(F)cc1 | 39.6% (active) |
| COc1cccc(C(=O)NC2CCN(C#N)CC2)c1 | 0.293% |
| CCOc1ccc(S(=O)(=O)c2cn(Cc3ccccc3)c3ccc(OCC)cc3c2=O)cc1 | 1.46% |
| CCc1ccc(C2CC(=O)c3c([nH]c(C(=O)OCc4ccc(C)cc4)c3C)C2)cc1 (stereo not drawn) | 3.18% |
| CN(Cc1nc2ccccc2c(=O)[nH]1)Cc1cc(=O)oc2ccc3ccccc3c12 | -0.344% |
| CCC(C(=O)Nc1cccc(-c2nc3cccnc3s2)c1C)c1ccccc1 (stereo not drawn) | 6.2% |
| Cc1c(CCOC(=O)c2cc([N+](=O)[O-])ccc2Cl)sc[n+]1CCCCS(=O)(=O)[O-] | 2.52% |
| CCc1cc2c(-c3ccccc3)cc(=O)oc2c2c1OCN(Cc1ccc(C)cc1)C2 | 10.6% |
| Cc1ccc(Cl)cc1N(C)C(=O)Cn1nc(Cc2cccnc2)c2ccccc2c1=O | 3.19% |
| CO/N=C(/CS(=O)(=O)c1ccc(Br)cc1)c1ccc(OC)cc1 | 0.348% |
| COc1ccc(/C=C(\C#N)C(=O)ONC2=NCCCCC2)cc1 | 4.53% |
| CCCN1CN=C(NS(=O)(=O)c2ccc(NC(C)=O)cc2)NC1 | -0.217% |
| COc1ccc(-c2nc3sc(CCNC(=O)C(C)(C)C)c(C)n3n2)cc1 | 3.98% |
| COc1cccc(N2CCN(C(=O)CCCCCn3c(=O)[nH]c4ccccc4c3=O)CC2)c1 | 3.15% |
| Cc1ccc2c(=O)c(C(=O)c3ccc(Cl)cc3)cn(CC(=O)NC3CCCCC3)c2n1 | 1.93% |
| CSC1=NCCN1C(=O)Cc1cccc2ccccc12 | 1.65% |
| COCC(C)NS(=O)(=O)c1ccc(N2CCCCS2(=O)=O)cc1 (stereo not drawn) | 3.35% |
| Cc1ccc(O)c(/C=N/NC(=O)COc2ccc3c(C)cc(=O)oc3c2)c1 | 3.75% |
